Results on 23 sequences are retold here after the OligoGym collection.
Note: reference of the scale not given here.

For one assay, the target named is MUL1. In words: pooled miR-30 sensor sort-seq; sequence = guide strand. The following applies: shRNA.
As for TTGAGCTCTTGGGAGACCCGGG, the sensor-assay potency score (higher = more potent) was -0.319.
The same measure, in the same setting: with TATAACAGCATAAGGCACGCAT the figure was -0.0376.
TTCTATAACAGCATAAGGCACG: the sensor-assay potency score (higher = more potent) was -0.579.
ATACACGGTCTCTAGACCCAGA returned a sensor-assay potency score (higher = more potent) of -0.85.
On the same count and under the same terms, the same measure for TTAGATAGTACTGCATGCCTTG: -0.152; for TACTCTTTAAATCTTCACCCAA: -0.305; for TTAACAGACCGCACAGCTCCTT: -0.45.
On to TTTCTTTAACAGACCGCACAGC, for which the sensor-assay potency score (higher = more potent) is -0.894.
The same measure, in the same setting: the same measure for TTGCAGTTTTCCACAAACTGGC: -0.401; for TTTAGCTCCCTTGAGCTCTTGG: -0.00208; for TAACAGACCGCACAGCTCCTTC: -0.691.

In a further assay the target is MUM1L1. The assay is described as above. The following applies: shRNA.
Sequence TAAACCAGACTATCATTCCTGT displayed a sensor-assay potency score (higher = more potent) of -0.0642.
TAACACATGCACTTTCCTCTTT registered a sensor-assay potency score (higher = more potent) of -0.0342.
Turning to TTAGTGATCTTCCATAGGCAGT, the sensor-assay potency score (higher = more potent) was -1.42.
The same measure, in the same setting: the same measure for TTTGTTTCTCTTTACAATCAAA: -1.34; for TATTTGATTGCAGACTTCTTGT: 0.00671.
The same measure, in the same setting: the same measure for TTTGTTTCCACTTCACTTGGAA: 0.402; for TATTTCTGATATTTAAACCAGA: -0.575.
In the case of TTAGATACTTTGCTTCAGCTGC, the sensor-assay potency score (higher = more potent) is -0.267.
The same measure, in the same setting: with TAACTGGGTAACTAATATCAGC the figure was -1.56.
As for TTTGATTGCAGACTTCTTGTAA, the sensor-assay potency score (higher = more potent) worked out at 0.165.
With TTGAGATTTATTTAGGATCTTT, the sensor-assay potency score (higher = more potent) is -0.143.
Same read-out and setting: with TTGTGGTACATTTTGAGACAGC the figure was -1.11.
